# Source: PubChem BioAssay (Tox21)
# Unmarked numbers belong to inactive results. Records with an inconclusive call do not appear. Entries that show only a call come without a potency. The source made the active and inactive calls. Unless noted, calls come from the whole dose curve; as a rule, active = well fitted curve in the direction sought with a large enough effect in the repeat runs; inconclusive = weak or mixed curves; inactive = no such curve, though single readings can be large; an effect the other way counts as inactive or inconclusive.
# Assays:
# [1] = target: Acetylcholinesterase (Homo sapiens) (UniProt P22303); assay: Acetylcholinesterase (AChE) small molecule antagonists: enzyme-based qHTS assay (AID 1347397; calls by dose curve; note: nearly all actives have a fitted effect of over 55% in size); settings: Potency: AChE enzyme activity inhibition
# Method in brief: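 Colorimetric DTNB readout of acetylthiocholine hydrolysis, 10 min at room temperature, after 30 min room-temperature exposure of 50 mU/mL recombinant human enzyme to compound; DMSO vehicle control.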
# [2] = target: Acetylcholinesterase (Homo sapiens) (UniProt P22303); assay: Acetylcholinesterase (AChE) small molecule antagonists: fluorescence cell-based qHTS assay (AID 1347398; calls by dose curve; note: nearly all actives have a fitted effect of over 50% in size); settings: Potency: AChE activity
# Method in brief: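 Cellular AChE activity read as thiocholine from acetylthiocholine hydrolysis, detected by Thiolite Green fluorescence at 490/520 nm after 40 min at room temperature. Compounds were pre-incubated 30 min at 37 C on adherent SH-SY5Y cells.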
# [3] = target: Acetylcholinesterase (Homo sapiens) (UniProt P22303); assay: Acetylcholinesterase (AChE) small molecule antagonists: enzyme-based qHTS assay with human liver microsomes (AID 1347399; calls by dose curve; note: nearly all actives have a fitted effect of over 60% in size); settings: Potency: qHTS inhibition
# Method in brief: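 Recombinant human AChE (50 mU/mL in the enzyme mix) and human liver microsomes (0.25 mg/mL final) were preincubated with compound and NADPH (0.25 mg/mL final) for 30 min at 37 C. Acetylthiocholine/DTNB was then added; thiocholine was read colorimetrically after 10 min at room temperature.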
# [4] = target: Cytochrome P450 2D6 (Homo sapiens) (UniProt P10635); assay: Cytochrome P450 Family 2 Subfamily D Member 6 (CYP2D6) small molecule antagonists: luciferase reporter qHTS assay (AID 1671196); note: nearly all actives have a fitted effect of over 50% in size; note: potency is the fitted concentration of half-maximal effect
# Method in brief: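 Room-temperature luminescent CYP2D6 activity assay: compound preincubated 10 min with enzyme–substrate mix, NADPH-initiated reaction 1 h, detection reagent 20 min before reading.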
# [5] = target: Cytochrome P450 2C19 (Homo sapiens) (UniProt P33261); assay: Cytochrome P450 Family 2 Subfamily C Member 19 (CYP2C19) small molecule antagonists: luciferase reporter qHTS assay (AID 1671197); note: nearly all actives have a fitted effect of over 65% in size; note: potency is the fitted concentration of half-maximal effect
# Method in brief: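 First, compounds are pinned into enzyme-substrate mix and held 10 min at room temperature. Second, NADPH regeneration solution is added and plates incubate 1 h at 37C. Third, detection reagent is added and luminescence read after 20 min.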
# [6] = target: Cytochrome P450 2C9 (Homo sapiens) (UniProt P11712); assay: Cytochrome P450 Family 2 Subfamily C Member 9 (CYP2C9) small molecule antagonists: luciferase reporter qHTS assay (AID 1671198); note: nearly all actives have a fitted effect of over 50% in size; note: potency is the fitted concentration of half-maximal effect
# Method in brief: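 Enzyme-substrate mix preincubated with compound 10 min at room temperature; reaction started with NADPH regeneration solution, 1 h 37C. Luminescent luciferin product read after 20 min detection reagent.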
# [7] = target: Cytochrome P450 1A2 (Homo sapiens) (UniProt P05177); assay: Cytochrome P450 Family 1 Subfamily A Member 2 (CYP1A2) small molecule antagonists: luciferase reporter qHTS assay (AID 1671199); note: nearly all actives have a fitted effect of over 50% in size; note: potency is the fitted concentration of half-maximal effect
# Method in brief: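 Room-temperature CYP1A2 reaction with proluciferin substrate: compounds added from DMSO, 10 min preincubation, NADPH regeneration for 1 h. Luciferin detection reagent then added; luminescence recorded as RLU.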
# [8] = target: Voltage-gated inwardly rectifying potassium channel KCNH2 (Homo sapiens) (UniProt Q12809); assay: Human Ether-a-go-go-Related Gene (hERG) channel small molecule antagonists: fluorescence cell-based qHTS assay (AID 1671200); note: nearly all actives have a fitted effect of over 50% in size; note: potency is the fitted concentration of half-maximal effect
# Method in brief: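 Read-out: thallium influx as a surrogate for potassium, tracked as fluorescence (480 nm ex/540 nm em) every second for 2 min after Stimulus Buffer addition in dye-loaded hERG-U2OS cells.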
# [9] = target: Cytochrome P450 3A4 (Homo sapiens) (UniProt P08684); assay: Cytochrome P450 Family 3 Subfamily A Member 4 (CYP3A4) small molecule antagonists: luciferase reporter qHTS assay (AID 1671201); note: nearly all actives have a fitted effect of over 50% in size; note: potency is the fitted concentration of half-maximal effect
# Method in brief: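 Luminescent readout (RLU) proportional to CYP3A4 activity, from luciferin generated off a proluciferin substrate. Enzyme–substrate mix plus compound 10 min at room temp, NADPH regeneration 1 h, detection reagent 20 min.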
# Sequence of Cytochrome P450 2D6 (Homo sapiens) (P10635 whole entry, looked up): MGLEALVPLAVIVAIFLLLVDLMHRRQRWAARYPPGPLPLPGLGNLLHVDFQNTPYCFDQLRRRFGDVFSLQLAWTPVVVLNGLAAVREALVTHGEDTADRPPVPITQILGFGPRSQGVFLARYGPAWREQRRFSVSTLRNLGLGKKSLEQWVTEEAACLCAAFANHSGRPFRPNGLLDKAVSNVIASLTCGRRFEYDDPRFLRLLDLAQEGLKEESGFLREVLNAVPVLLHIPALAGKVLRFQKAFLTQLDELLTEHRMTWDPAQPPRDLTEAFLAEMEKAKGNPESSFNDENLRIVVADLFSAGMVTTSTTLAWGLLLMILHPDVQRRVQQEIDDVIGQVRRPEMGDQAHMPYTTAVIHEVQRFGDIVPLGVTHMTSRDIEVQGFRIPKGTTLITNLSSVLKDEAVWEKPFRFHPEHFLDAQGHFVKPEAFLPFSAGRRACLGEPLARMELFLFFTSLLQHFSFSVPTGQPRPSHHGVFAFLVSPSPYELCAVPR
# Sequence of Cytochrome P450 3A4 (Homo sapiens) (P08684 whole entry, looked up): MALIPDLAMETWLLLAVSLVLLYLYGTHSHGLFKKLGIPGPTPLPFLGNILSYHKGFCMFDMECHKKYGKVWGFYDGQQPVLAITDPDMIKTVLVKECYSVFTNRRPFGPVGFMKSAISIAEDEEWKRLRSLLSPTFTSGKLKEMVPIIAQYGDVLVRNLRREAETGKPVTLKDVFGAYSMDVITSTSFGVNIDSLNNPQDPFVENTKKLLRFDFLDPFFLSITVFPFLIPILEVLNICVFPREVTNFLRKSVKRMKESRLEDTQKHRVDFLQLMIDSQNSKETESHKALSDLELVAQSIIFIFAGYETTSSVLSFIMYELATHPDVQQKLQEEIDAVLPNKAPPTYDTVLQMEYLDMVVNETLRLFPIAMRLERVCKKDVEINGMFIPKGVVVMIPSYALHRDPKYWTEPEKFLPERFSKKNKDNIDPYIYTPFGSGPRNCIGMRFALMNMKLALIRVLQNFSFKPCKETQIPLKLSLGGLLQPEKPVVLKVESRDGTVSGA
# Sequence of Voltage-gated inwardly rectifying potassium channel KCNH2 (Homo sapiens) (Q12809 whole entry, looked up): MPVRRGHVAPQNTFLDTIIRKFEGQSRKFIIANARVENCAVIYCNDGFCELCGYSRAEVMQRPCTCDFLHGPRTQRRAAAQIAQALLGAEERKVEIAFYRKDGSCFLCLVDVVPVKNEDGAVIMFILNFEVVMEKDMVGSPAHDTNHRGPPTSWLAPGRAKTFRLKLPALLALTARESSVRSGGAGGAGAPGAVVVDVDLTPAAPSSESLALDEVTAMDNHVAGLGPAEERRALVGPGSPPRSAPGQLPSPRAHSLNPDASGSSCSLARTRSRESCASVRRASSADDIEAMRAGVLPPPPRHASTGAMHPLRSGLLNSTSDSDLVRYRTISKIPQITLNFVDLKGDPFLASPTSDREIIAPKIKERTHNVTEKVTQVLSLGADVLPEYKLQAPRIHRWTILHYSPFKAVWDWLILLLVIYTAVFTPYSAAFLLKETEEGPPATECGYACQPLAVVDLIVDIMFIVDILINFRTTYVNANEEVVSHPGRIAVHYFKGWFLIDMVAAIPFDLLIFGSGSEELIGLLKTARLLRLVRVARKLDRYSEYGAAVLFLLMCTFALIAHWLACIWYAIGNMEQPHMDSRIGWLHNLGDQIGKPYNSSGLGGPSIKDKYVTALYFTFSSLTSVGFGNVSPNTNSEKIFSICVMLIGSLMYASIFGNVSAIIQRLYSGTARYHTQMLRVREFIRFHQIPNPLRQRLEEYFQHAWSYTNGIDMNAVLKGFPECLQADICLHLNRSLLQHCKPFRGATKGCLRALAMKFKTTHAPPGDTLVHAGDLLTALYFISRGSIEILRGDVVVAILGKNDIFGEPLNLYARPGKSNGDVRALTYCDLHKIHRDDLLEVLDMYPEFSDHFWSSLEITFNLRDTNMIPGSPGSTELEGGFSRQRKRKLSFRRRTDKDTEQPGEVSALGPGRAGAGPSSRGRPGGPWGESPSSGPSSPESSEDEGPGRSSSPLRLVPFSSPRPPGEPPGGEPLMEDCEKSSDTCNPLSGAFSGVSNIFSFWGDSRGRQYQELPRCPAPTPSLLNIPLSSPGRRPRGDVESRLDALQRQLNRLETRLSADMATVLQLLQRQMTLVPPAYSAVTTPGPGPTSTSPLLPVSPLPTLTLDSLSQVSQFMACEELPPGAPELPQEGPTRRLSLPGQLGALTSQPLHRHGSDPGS
# Sequence of Cytochrome P450 2C9 (Homo sapiens) (P11712 whole entry, looked up): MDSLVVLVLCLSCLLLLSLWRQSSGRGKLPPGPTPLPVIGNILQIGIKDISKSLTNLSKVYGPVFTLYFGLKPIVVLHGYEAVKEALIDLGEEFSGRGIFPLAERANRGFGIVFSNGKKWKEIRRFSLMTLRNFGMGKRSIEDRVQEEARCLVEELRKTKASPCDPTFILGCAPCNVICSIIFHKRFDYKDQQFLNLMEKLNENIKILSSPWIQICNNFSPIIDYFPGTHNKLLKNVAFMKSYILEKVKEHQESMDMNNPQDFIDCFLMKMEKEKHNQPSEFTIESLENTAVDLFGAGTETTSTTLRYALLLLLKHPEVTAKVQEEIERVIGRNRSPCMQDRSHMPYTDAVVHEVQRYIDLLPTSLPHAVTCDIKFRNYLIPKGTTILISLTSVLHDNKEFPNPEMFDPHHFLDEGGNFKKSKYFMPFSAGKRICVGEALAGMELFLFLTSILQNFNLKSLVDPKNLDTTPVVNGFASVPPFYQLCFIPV
# Sequence of Cytochrome P450 1A2 (Homo sapiens) (P05177 whole entry, looked up): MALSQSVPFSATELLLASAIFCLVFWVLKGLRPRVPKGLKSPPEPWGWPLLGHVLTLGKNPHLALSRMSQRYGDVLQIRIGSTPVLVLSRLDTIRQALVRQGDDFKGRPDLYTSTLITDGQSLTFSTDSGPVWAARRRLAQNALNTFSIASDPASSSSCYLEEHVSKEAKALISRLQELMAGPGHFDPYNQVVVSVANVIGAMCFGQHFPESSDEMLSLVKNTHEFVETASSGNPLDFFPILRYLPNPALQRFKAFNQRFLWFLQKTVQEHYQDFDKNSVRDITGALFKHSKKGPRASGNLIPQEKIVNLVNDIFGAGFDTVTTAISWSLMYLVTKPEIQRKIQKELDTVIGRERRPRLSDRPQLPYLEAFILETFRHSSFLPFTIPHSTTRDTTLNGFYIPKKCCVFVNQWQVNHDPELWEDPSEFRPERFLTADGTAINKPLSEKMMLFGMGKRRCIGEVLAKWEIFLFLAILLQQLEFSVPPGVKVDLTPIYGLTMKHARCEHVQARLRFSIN
# Sequence of Cytochrome P450 2C19 (Homo sapiens) (P33261 whole entry, looked up): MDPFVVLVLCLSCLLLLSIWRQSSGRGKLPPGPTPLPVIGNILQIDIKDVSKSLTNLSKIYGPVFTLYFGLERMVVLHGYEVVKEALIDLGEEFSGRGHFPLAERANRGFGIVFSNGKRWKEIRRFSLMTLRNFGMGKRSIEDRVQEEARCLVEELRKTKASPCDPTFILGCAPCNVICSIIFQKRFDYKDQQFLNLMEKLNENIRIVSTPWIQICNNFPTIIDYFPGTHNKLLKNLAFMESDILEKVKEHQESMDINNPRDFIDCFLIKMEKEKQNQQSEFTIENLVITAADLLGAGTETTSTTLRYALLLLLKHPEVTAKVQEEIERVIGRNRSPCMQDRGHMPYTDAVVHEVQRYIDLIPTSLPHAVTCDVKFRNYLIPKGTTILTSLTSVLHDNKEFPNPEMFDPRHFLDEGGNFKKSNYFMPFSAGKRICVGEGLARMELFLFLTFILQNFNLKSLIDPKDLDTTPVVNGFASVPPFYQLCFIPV
# Sequence of Acetylcholinesterase (Homo sapiens) (P22303 whole entry, looked up): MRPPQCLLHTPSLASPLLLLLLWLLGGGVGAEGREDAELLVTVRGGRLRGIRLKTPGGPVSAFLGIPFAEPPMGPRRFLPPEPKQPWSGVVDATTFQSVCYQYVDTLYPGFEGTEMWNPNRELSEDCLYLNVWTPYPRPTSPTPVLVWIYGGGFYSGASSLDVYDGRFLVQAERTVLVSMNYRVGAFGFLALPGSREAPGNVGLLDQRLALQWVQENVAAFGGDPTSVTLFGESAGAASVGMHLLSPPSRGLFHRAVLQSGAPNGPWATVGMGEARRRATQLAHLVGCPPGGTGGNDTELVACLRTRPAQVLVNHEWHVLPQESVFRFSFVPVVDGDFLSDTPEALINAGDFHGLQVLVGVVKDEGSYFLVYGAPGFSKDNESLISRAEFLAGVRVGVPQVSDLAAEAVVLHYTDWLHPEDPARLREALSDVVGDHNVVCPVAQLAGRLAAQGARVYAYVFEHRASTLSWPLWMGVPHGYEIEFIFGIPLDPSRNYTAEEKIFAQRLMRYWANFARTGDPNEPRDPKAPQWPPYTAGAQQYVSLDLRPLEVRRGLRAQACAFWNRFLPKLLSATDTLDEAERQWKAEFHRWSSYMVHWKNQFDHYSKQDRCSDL
SMILES,Potency [1],Potency [2],Potency [3],Potency [4],Potency [5],Potency [6],Potency [7],Potency [8],Potency [9]
CN(N=O)C(N)=O,inactive,inactive,inactive,inactive,inactive,inactive,inactive,inactive,inactive
Cc1ncc2n1-c1ccc(Cl)cc1C(c1ccccc1F)=NC2,inactive,inactive,inactive,inactive,15.5 µM (active),17.4 µM (active),–,inactive,–
Cc1nnc2n1-c1sc(CCC(=O)N3CCOCC3)cc1C(c1ccccc1Cl)=NC2,inactive,inactive,inactive,inactive,inactive,inactive,–,inactive,–
CCCCc1c(C)nc(NCC)[nH]c1=O,inactive,inactive,inactive,inactive,79.6 µM (active),inactive,17.8 µM (active),inactive,inactive
O=S(=O)(O)C(F)(F)C(F)(F)C(F)(F)C(F)(F)C(F)(F)C(F)(F)F,inactive,inactive,inactive,inactive,79.6 µM (active),1.12 µM (active),inactive,inactive,inactive
O=[N+]([O-])c1cccc2c([N+](=O)[O-])cccc12,inactive,inactive,inactive,11.3 µM (active),22.6 µM (active),40.1 µM (active),1.01 µM (active),24.7 µM (active),31.9 µM (active)
CNNC,inactive,inactive,inactive,65.4 µM (active),inactive,inactive,–,inactive,–
CC1(C(=O)Nc2ccc(O)c(Cl)c2Cl)CCCCC1,inactive,inactive,inactive,71 µM (active),11.2 µM (active),35.6 µM (active),–,inactive,–
CCc1cc2c(s1)-n1c(C)nnc1CN=C2c1ccccc1Cl,inactive,inactive,inactive,inactive,inactive,inactive,inactive,inactive,inactive
O=C(Nc1ccccc1)N(Cc1ccc(Cl)cc1)C1CCCC1,inactive,inactive,inactive,12.6 µM (active),7.1 µM (active),15.9 µM (active),15.9 µM (active),38.9 µM (active),11.2 µM (active)
N#CCCC#N,inactive,inactive,inactive,inactive,inactive,inactive,inactive,inactive,inactive
O=NN1CCN(N=O)CC1,inactive,inactive,inactive,inactive,inactive,inactive,inactive,inactive,inactive
C=C(C)[C@@H]1CC=C(C=O)CC1,inactive,inactive,inactive,inactive,63.3 µM (active),71 µM (active),–,inactive,35.6 µM (active)
CN1CCC(O)(c2ccc(F)cc2)C(C(=O)c2ccc(F)cc2)C1 (stereo not given),inactive,inactive,inactive,17.4 µM (active),inactive,–,inactive,–,–
O=C1CN2CCOC2(c2ccccc2Cl)c2cc(Cl)ccc2N1 (stereo not given),inactive,inactive,inactive,8.71 µM (active),6.17 µM (active),–,inactive,inactive,–
c1ccc(N2CCNCC2)cc1,inactive,inactive,inactive,inactive,inactive,inactive,–,inactive,inactive
Nc1ccccc1Cl,inactive,inactive,inactive,6.87 µM (active),inactive,inactive,–,inactive,inactive
Cc1cc(C)nc(Nc2ccccc2)n1,inactive,inactive,inactive,inactive,79.6 µM (active),–,6.33 µM (active),inactive,inactive
CCCCN(CCCCO)N=O,inactive,inactive,inactive,inactive,inactive,–,inactive,–,–
Cc1ncsc1CCCl,inactive,inactive,inactive,inactive,inactive,inactive,–,inactive,inactive
ClCCCN1CCN(c2cccc(Cl)c2)CC1,inactive,inactive,inactive,0.977 µM (active),8.71 µM (active),–,15.5 µM (active),10.7 µM (active),inactive
O=C(Oc1ccc(Br)cc1)N1CCN2CCC1CC2,inactive,inactive,inactive,inactive,inactive,–,inactive,–,inactive
CCOC(=O)CP(=O)(OCC)OCC,inactive,inactive,inactive,inactive,inactive,inactive,–,inactive,inactive
C[C@]12CC[C@H]3[C@@H](CCC4=CC(=O)CC[C@@]43C)[C@@H]1CC[C@@H]2C(=O)O,inactive,inactive,inactive,inactive,inactive,–,inactive,–,inactive
COc1cc(OC)nc(NC(=O)NS(=O)(=O)c2ncccc2C(=O)N(C)C)n1,inactive,inactive,inactive,inactive,inactive,inactive,–,inactive,inactive
CCCSC(=O)N(CCC)CCC,inactive,inactive,inactive,inactive,inactive,–,inactive,inactive,inactive
